The record followed here is ChEMBL document CHEMBL3988442, “University of Dundee, Small-Polar-MMV Screening Library” (2021).

Experiment [1] has as its target T1, Aspartate--tRNA(Asp/Asn) ligase (Mycobacterium tuberculosis (strain ATCC 25618 / H37Rv)) (UniProt P9WFW3). Also: in the data most compounds retested in dose-response had high values.
T1 sequence (whole entry): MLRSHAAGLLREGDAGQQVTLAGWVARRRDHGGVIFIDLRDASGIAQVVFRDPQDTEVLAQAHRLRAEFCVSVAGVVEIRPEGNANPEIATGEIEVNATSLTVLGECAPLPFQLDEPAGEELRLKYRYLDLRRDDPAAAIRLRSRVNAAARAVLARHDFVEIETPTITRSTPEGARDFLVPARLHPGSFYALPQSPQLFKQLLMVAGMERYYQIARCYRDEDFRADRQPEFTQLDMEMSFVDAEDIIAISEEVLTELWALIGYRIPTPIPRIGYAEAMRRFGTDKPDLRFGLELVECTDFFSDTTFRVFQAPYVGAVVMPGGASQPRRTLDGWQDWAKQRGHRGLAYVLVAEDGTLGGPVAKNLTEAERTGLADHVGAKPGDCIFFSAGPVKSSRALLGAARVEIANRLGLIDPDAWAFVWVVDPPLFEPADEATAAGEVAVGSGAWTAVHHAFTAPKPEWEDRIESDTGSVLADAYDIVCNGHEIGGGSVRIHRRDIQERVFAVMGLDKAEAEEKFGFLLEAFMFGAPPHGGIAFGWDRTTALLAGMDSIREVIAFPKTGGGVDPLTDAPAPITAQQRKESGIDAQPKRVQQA
As to the kind of experiment: Assay for Asp RNA synthetase-1 from Mycobacterium tuberculosis. In kind it is functional. Also noted: scale not given: direction of the effect not stated beside the values. The conditions noted are these: 30 µM.

Experiment [2] addresses Shiga toxin 2 (Escherichia coli O157:H7) (UniProt P09385+P09386). As to the kind of experiment: E. coli 0.157:H7 Shiga Toxin SOP - stx2 screening assay. Also noted: scale not given: direction of the effect not stated beside the values. It counts as functional. Conditions: 30 µM.

For the compound `Cc1cc(C(=O)N2CCC(c3nccn3CCCN(C)C)CC2)no1`, the Percent Effect in experiment [1] is 7.7%; in experiment [2] it was -11.8%.
The like results for `Cc1ccc([C@@H]2CN(C(=O)c3ccc[nH]3)C[C@H]2NC(=O)C2CC2)cc1` were, in that order, -1.93% and 3.8%.
The like results for `Nc1cc(N2CCCC2c2cnccn2)ncn1` (centres undefined) were, in that order, 6.36% and 0.702%.
For `O=C(N[C@@H]1CN(c2ncccn2)[C@@H]2CCCO[C@@H]21)c1cnccn1` the same measures were 7.31% and 2.14%.
Regarding `CC(C)(CNC(=O)NCCOc1cccc(F)c1)C(N)=O`, the Percent Effect in experiment [1] is -1.21%; in experiment [2] it was 28.8%.
On to `CCS(=O)(=O)N1CCC(c2nnc(Cn3cccn3)n2C2CC2)CC1`, for which the results for the Percent Effect in experiment [1] and in experiment [2] were -3.09% and -6.14%, respectively.
Take `Cc1cn2c(n1)CCC(NC(=O)CCn1cncn1)C2` (centres undefined): the Percent Effect in experiment [1] is -0.674%; in experiment [2], 21.7%.
The like results for `Cc1cnn(CCNCC(=O)NCCOc2ccccc2)c1` were, in that order, -2.67% and 18.2%.
For `Cc1ccc(CN(C)C(=O)CN2CC(n3cccn3)C2)o1` the same measures were 1.26% and -26.8%.
With `CN(Cc1ccco1)[C@@H]1CN(Cc2ccc(F)cc2)C[C@@H]2CCCO[C@@H]21`, the Percent Effect in experiment [1] turned out to be 6.12%; in experiment [2], 7.23%.
For `CC(=O)Nc1nc(C(=O)N2CCCC2c2noc(C)n2)cs1` (centres undefined) the same measures were 0.425% and -22.5%.
For `Cc1nc(C2CCN(C(=O)CO)CC2)cc(N2CCOCC2)n1` the same measures were -1.91% and 17.7%.
Take `CC(=O)N1CCn2c(C(=O)N(C)C)cnc2C1`: the values for the Percent Effect in experiment [1] and in experiment [2] were -2.78% and -21.6%, respectively.
On to `Cc1cccc(-n2cc(C(=O)N3CCn4c(C)nnc4C3)nn2)c1`, for which the Percent Effect in experiment [1] was -2.42%; in experiment [2], -92.9%.
For `Cc1csc(N2CCCN(C(=O)C(C)n3ccnc3)CC2)n1` (centres undefined), the Percent Effect in experiment [1] is 1.2%; in experiment [2], -6.32%.
The like results for `Cc1ccn(-c2ccccc2NCc2ccccn2)n1` were, in that order, 0.661% and 4.81%.
The like results for `Cn1ncc(NCc2cccc(COC(C)(C)C)c2)c(Cl)c1=O` were, in that order, -4.13% and 12%.
